Laboratory results from PubChem BioAssay (NCI).
The panel holds about 83,000 compounds, 20% with a hit somewhere; the sample as a whole holds those more often.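 Cell lines were cultured in 96-well plates, exposed to a single compound concentration, and assessed for percent growth 48 hours later.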 Calls of active or inactive are those of the source. Rule for the calls: active = growth percent below 10; inactive = the rest.

The compounds below were run on PC-3 prostate (assay: NCI-60 one-dose screen, 48 h (100 = growth as untreated, 0 = no growth, -100 = all killed)). Conditions: 10 µM unless noted.

SMILES | growth
COc1cc(C(=O)N2CCN(C(=O)c3cc(OC)c(OCc4ccccc4)cc3N)CC2)c(N)cc1OCc1ccccc1 | 106% (inactive)
Nc1ccc(S(=O)(=O)Nc2ccnn2-c2ccccc2)cc1 | 90.1% (inactive)
COc1ccc(-c2nnc(SCC(=O)Nc3ccc(C(=O)/C=C/c4ccccc4)cc3)o2)cc1OC | 100% (inactive)
CCC(N)(C(=O)O)c1ccc(F)cc1 (centres undefined) | 81.4% (inactive)
COc1ccc(-c2c(C#N)cnc(N)c2-c2nc3cc(C)c(C)cc3[nH]2)cc1 | 57.8% (inactive)
CC(C)(C)NCC(O)COc1c(Br)c(Br)c(Br)c2c1OC(C)(C)C2 (centres undefined) | -90.2% (active)
O=C1/C(=C/c2cccc3cnccc23)Cc2cc(F)ccc21 | 79.2% (inactive)
COC(OC)C1(c2ccccc2)NC(=O)NC1=O (centres undefined) | 103% (inactive)
c1cncc(-c2nc3ccccc3[nH]2)c1 | 89.7% (inactive)
